The source of these data is PubChem BioAssay AID2284348 (EPA ToxCast).

By AC50 is commonly meant the concentration giving half of the maximal activity seen.

This test has as its system Japanese medaka Peroxisome Proliferator-activated Receptor alpha (PPARa), gene 100304458. In words: ATG_jmPPARa_EcoTox2: Attagene TRANS-FACTORIAL EcoTox-2 HepG2 Assay for Japanese medaka Peroxisome Proliferator-activated Receptor alpha (PPARa). The protocol: ATG_EcoTox2 is a cell-based, multiplexed assay created by modifying the existing Attagene TRANS-FACTORIAL system to include a panel of nuclear receptors from some or all the following species: human (Homo sapiens), african clawed frog (Xenopus laevis), rainbow trout (Oncorhynchus mykiss), japanese medaka (Oryzias latipes), and zebrafish (Danio rerio). The ECOTOX2-FACTORIAL format uses HepG2, a human liver cell line, with measurements taken at 24 hours after chemical dosing in a 24-well plate. ATG_jmPPARa_EcoTox2 is one of 29 assay components calculated in the ATG_EcoTox2 assay. It is designed to make measurements of mRNA induction, a form of inducible reporter, as detected with fluorescence intensity signals by Reverse transcription polymerase chain reaction (RT-PCR) and Capillary electrophoresis technology.The assay endpoint ATG_jmPPARa_EcoTox2 was analyzed in the positive analysis fitting direction relative to DMSO as the negative control and baseline of activity. Using a type of inducible reporter, measures of mRNA for gain-of-signal activity can be used to understand the reporter gene at the transcription factor-level as they relate to the gene PPARa. Furthermore, this assay endpoint can be referred to as a […], because this assay has produced multiple assay endpoints where this one serves a reporter gene function. To generalize the intended target to other relatable targets, this assay endpoint is annotated to the nuclear receptor intended target family, where the subfamily is non-steroidal.
Human liver HepG2 cells are transiently transfected with multiple reporter transcription units (MRTUs) in 6-well plates using FuGene 6 reagent (Roche; 3 ml FuGene/1 mg DNA). The MRTU constructs are regulated by a cis-regulating element (promoter). Each RTU expresses a GAL4-UAS that regulates the transcription of a nearby target reporter gene sequence. A major difference between the CIS and TRANS system is that in CIS activities of endogenous TFs are measured, whereas the TRANS assay evaluates changes in activities of exogenous, chimeric NR-Gal4 proteins. […] At the end of 24 hour incubation, total RNA was isolated using TriZol reagent (Invitrogen). The isolated RNA is then reverse-transcribed using oligo(dT) primer and Mo-MLV reverse transcriptase (Invitrogen) with DNAse I (Ambion) treatment for 30 min. The one-tenth of the produced cDNA was amplified by PCR using Taq DNA polymerase (Invitrogen) and two reporter sequence-specific primers. […] The fragments were purified using Qiaquick PCR columns (Qiagen), analyzed on an ABI 3130xL genetic analyzer (Applied Biosystems) with peak positions identified by using a set of X-rhodamine (ROX)-labeled MapMarker1000 molecular weight standards (BioVentures). […]

Molecules are shown by their SMILES. Inconclusive results are not listed. Active and inactive are the calls of the source. The calls were made as follows: active = hit-call score of the fitted dose curve at least 0.9, where 1 is the maximum; inconclusive = response in the unintended direction; inactive = score below 0.9.

For `O=S(=O)(O)C(F)(F)C(F)(F)C(F)(F)C(F)(F)C(F)(F)C(F)(F)F`, the molecule was classed as inactive. On to `O=C(O)C(F)(F)C(F)(F)C(F)(F)C(F)(F)C(F)(F)C(F)(F)C(F)(F)F`, for which the AC50 is 75 µM (active). Take `[Cl][Sn]([c]1ccccc1)([c]1ccccc1)[c]1ccccc1`: the AC50 is 0.473 µM (active). Still for that read-out and setting: the result for `CCCCOCN(C(=O)CCl)c1c(CC)cccc1CC` reads 50 µM (active).
